Screens: PubChem, National Center for Advancing Translational Sciences (NCATS)
Sfp PPTase inh: qHTS Assay for Inhibitors of Bacillus subtilis Sfp phosphopantetheinyl transferase (PPTase) | Biochemical Sfp PPTase activity, qHTS | Potency, µM, for the others: largest response in the series, negative = inhibition, usual class: inhibitors | hit rate 3.5% among 310,000 | AID 1490, 2009;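 note: the enzyme is Sfp with the accession as filed and its product quenches rhodamine fluorescence; 0% = enzyme reaction without inhibitor and -100% = no enzyme wells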
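Compounds were incubated with enzyme (final 15 nM) for 15 min at room temperature before substrate addition started the reaction. Fluorescence at 525 nm excitation, 598 nm emission was recorded immediately and after 30 minutes.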
JMJD2A Tudor: qHTS Assay for Inhibitors of JMJD2A-Tudor Domain. AlphaScreen JMJD2A-Tudor / H3K4me3 peptide binding. Lysine-specific demethylase 4A (Homo sapiens), O75164. hit rate 4.4% among 390,000. AID 504339, 2011. Potency, µM (highest dose often 114 µM), without a hit: at the highest dose activity change, negative = inhibition, hits mostly inhibitors; note: % is set by controls: 0 for no effect and ±100 for the full control effect; nearly all actives have a fitted effect of over 50% in size
HP1b binding inh: HTS for Inhibitors of HP1-beta Chromodomain Interactions with Methylated Histone Tails. Chromobox protein homolog 1 (Homo sapiens), P83916. AlphaScreen HP1-beta / biotin-H3K9me3 peptide binding. Potency, µM (highest dose often 114 µM), inactives show at the top dose activity change, negative = inhibition, most hits filed as inhibitors. hit rate 0.56% among 390,000; note: nearly all actives have a fitted effect of over 70% in size
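AlphaScreen: HP1-beta (50 nM) preformed 30 min with biotin-H3(1-18)K9me3 peptide (50 nM) in PBS pH 7.4, 0.01% Tween-20. Compound added for 30 min at RT, then streptavidin donor/nickel chelate acceptor beads (10 ug/mL) for 30 min.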
PLK1 PBD inh: qHTS for Inhibitors of PLK1-PDB (polo-like kinase 1 - polo-box domain): Primary Screen | Potency, µM, inactives show max response, negative = inhibition, actives largely listed as inhibitors | Plk1 PBD binding of FITC phosphopeptide, fluorescence polarization | Serine/threonine-protein kinase PLK1 (Homo sapiens), P53350 | AID 720504, 2013 | hit rate 2.8% among 360,000; note: series mostly up to about 57 µM; % is set by controls: 0 for no effect and ±100 for the full control effect; nearly all actives have a fitted effect of over 65% in size
Target sequence (P53350 whole entry, looked up, the tested form may be a part): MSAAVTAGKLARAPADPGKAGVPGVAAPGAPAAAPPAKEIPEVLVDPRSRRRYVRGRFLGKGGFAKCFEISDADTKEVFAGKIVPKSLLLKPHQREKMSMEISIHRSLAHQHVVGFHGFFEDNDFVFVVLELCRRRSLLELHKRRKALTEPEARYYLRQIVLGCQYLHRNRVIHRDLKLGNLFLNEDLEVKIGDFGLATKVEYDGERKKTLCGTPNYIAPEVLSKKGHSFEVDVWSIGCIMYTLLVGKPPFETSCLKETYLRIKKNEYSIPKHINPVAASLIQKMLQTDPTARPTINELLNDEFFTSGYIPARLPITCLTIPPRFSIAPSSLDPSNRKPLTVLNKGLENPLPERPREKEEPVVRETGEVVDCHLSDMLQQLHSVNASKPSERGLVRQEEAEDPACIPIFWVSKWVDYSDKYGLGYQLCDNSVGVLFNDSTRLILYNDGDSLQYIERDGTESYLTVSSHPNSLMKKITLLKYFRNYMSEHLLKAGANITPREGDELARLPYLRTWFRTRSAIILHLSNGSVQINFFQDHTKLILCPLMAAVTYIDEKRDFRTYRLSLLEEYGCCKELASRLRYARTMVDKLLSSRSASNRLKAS
G9a block: qHTS Assay for Inhibitors of Histone Lysine Methyltransferase G9a; Histone-lysine N-methyltransferase EHMT2 (Homo sapiens), Q96KQ7; G9a H3K9 monomethylation, AlphaScreen, 2 h; Potency, µM (highest dose often 102 µM), for the others: at the top dose activity, negative = inhibition, actives largely listed as inhibitors; hit rate 8.8% among 350,000; note: % is set by controls: 0 for no effect and ±100 for the full control effect; nearly all actives have a fitted effect of over 75% in size
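AlphaScreen read-out: biotin-H3K9 peptide (500 nM) methylation by 20 nM enzyme with 20 uM SAM, 2 h at room temperature after 15 min compound preincubation; anti-monomethyl H3K9 antibody plus donor/acceptor beads, 10 min dark.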
BAZ2B block: qHTS Assay for Inhibitors of BAZ2B. AlphaScreen BAZ2B-H3K14Ac peptide displacement. Bromodomain adjacent to zinc finger domain protein 2B (Homo sapiens), Q9UIF8. hit rate 4.4% among 360,000. Potency, µM (highest dose often 114 µM), for the others: at the top dose activity change, negative = inhibition, hits mostly inhibitors; note: % is set by controls: 0 for no effect and ±100 for the full control effect; nearly all actives have a fitted effect of over 60% in size
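Protein-peptide AlphaScreen: BAZ2B 50 nM, b-H3K14Ac 50 nM, 1x PBS pH 7.4 + 0.01% Tween-20. Preincubation 30 min RT; cpd 30 min RT (top 110 uM); beads 20 min RT, light-protected.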
An asterisk follows results filed as active; ! = not confirmed by another sample; [ ] = another dose, or the depositor's remark. Compounds with a hit are over-represented: about 12% of the library has one in this group of screens. Calls come from the whole dose curve; as a rule, active = well fitted curve in the direction sought with a large enough effect; inconclusive = small, poorly fitted or top-dose-only effect, or another doubt; inactive = no such curve, though single readings can be large; an effect the other way counts as inactive or inconclusive. Potency is the fitted concentration of half-maximal effect.

`O=C1c2ccccc2C(=O)N1OS(=O)(=O)c1ccc(F)cc1` gave Sfp PPTase inh 8.9µM*, JMJD2A Tudor 9%, HP1b binding inh 41%, PLK1 PBD inh 5.3µM*, G9a block 2.2µM* and BAZ2B block -32%.
Cc1cccc(OCCCC(=O)Nc2ccc(N3CCOCC3)cc2)c1 was read as Sfp PPTase inh 3%, JMJD2A Tudor -26%, HP1b binding inh -7%, PLK1 PBD inh -24%, G9a block 13µM* and BAZ2B block -6%.
Screening Cc1ccc(C(=O)CSc2nc(N)cc(=O)[nH]2)cc1 returned Sfp PPTase inh 1%, JMJD2A Tudor -17%, HP1b binding inh 26%, PLK1 PBD inh -13%, G9a block 17%[59 µM] and BAZ2B block -6%.
Cc1ccc2nc(N3C(=O)C(O)=C(C(=O)c4ccco4)C3c3cccs3)sc2c1 (configuration not stated) was read as Sfp PPTase inh inconclusive, JMJD2A Tudor 18µM*, HP1b binding inh -21%, PLK1 PBD inh 27µM*, G9a block 25µM* and BAZ2B block 45µM*.
Screening NC(=O)CC[C@@H]1NC(=O)[C@@H]2CCCN2C(=O)c2cc([N+](=O)[O-])cc(I)c2NCCC[C@@H](C(=O)NC(CC(=O)O)C(N)=O)NC1=O (some centres not stated) returned Sfp PPTase inh 21%, JMJD2A Tudor -12%, HP1b binding inh 21%, PLK1 PBD inh -1%, G9a block inconclusive and BAZ2B block -3%.
Screening COc1ccc(S(=O)(=O)CCC(=O)Nc2c(C)cccc2C)cc1 returned Sfp PPTase inh -19%, JMJD2A Tudor -9%, HP1b binding inh 36%, PLK1 PBD inh -17%, G9a block 40µM* and BAZ2B block 2%.
`Cc1ccc(Cn2cc(CCC(=O)NCC(C)c3ccccc3)c3ccccc32)cc1` (configuration not stated) gave JMJD2A Tudor -10%, HP1b binding inh 22%, G9a block -38%[59 µM] and BAZ2B block inconclusive.
Screening CCCOC(=O)c1ccccc1 returned Sfp PPTase inh -5% and G9a block 21%[59 µM].
O=C(NCc1ccc(F)cc1)c1ccc2c(c1)nnn2C1CCCC1 was read as JMJD2A Tudor inconclusive, HP1b binding inh 42%, G9a block -5%[59 µM] and BAZ2B block 4%.
For COc1ccc(/C=C/C(=O)Nc2ccc(C(N)=O)cc2)cc1OC the results were Sfp PPTase inh 22%, JMJD2A Tudor 2%, HP1b binding inh 32%, PLK1 PBD inh 1%, G9a block -3% and BAZ2B block -12%.
`Cc1noc(C)c1CSc1nnc(-c2ccccc2)n1Cc1ccco1` gave Sfp PPTase inh inconclusive, JMJD2A Tudor -3%, HP1b binding inh 38%, PLK1 PBD inh -11% and G9a block -49%[59 µM].
Nc1[nH]n(-c2ccccc2)c(=O)c1N=Nc1ccc2ncsc2c1 was read as Sfp PPTase inh 50µM*, JMJD2A Tudor -21%[11.4 µM], HP1b binding inh -29%, PLK1 PBD inh 27µM* and BAZ2B block inconclusive.
For CCCCC/C=C\CC(O)/C=C/c1cccc(CC(O)CCCCO)n1 (configuration not stated) the results were Sfp PPTase inh 28% and G9a block 17µM*!.
`Cc1ccc(N(C)S(=O)(=O)c2ccc3c(c2)CCC(=O)N3)cc1C` gave JMJD2A Tudor -9%.
Clc1cccc(Nc2nc(N3CCOCC3)nc(N3CCOCC3)n2)c1 was read as Sfp PPTase inh 1%, JMJD2A Tudor -7%, HP1b binding inh 57%, PLK1 PBD inh -2%, G9a block 50µM* and BAZ2B block -18%[57.1 µM].
Screening O=C(NCCO)c1ccc2nc(-c3ccco3)c(-c3ccco3)nc2c1 returned Sfp PPTase inh 10µM*, JMJD2A Tudor 22µM*, HP1b binding inh 45µM*, PLK1 PBD inh 17µM*, G9a block 1.4µM* and BAZ2B block inconclusive.
c1ccc(CSc2ncn[nH]2)nc1 was read as Sfp PPTase inh 10%, JMJD2A Tudor -7%, HP1b binding inh 0%, PLK1 PBD inh -21%, G9a block 45µM* and BAZ2B block -27%.
For COc1ccc(-c2ccc(C3C4C=CCC(C)C4C(=O)N3Cc3ccccc3)c(F)c2)cc1OC (configuration not stated) the results were Sfp PPTase inh inconclusive, JMJD2A Tudor -32% and HP1b binding inh -20%.
Screening O=C(CS(=O)(=O)Cc1ccccc1)NCCc1ccc(F)cc1 returned Sfp PPTase inh 8%, JMJD2A Tudor -11%, HP1b binding inh 11%, PLK1 PBD inh -1%, G9a block inconclusive and BAZ2B block 1%.
O=C1c2cccnc2C(Nc2cccc(F)c2)N1Cc1ccco1 (configuration not stated) was read as Sfp PPTase inh 3%, JMJD2A Tudor -5%, HP1b binding inh 17%, PLK1 PBD inh 1%, G9a block 25µM* and BAZ2B block -28%.
Screening CC(C)[C@H](NC(=O)NCCC1=CCCCC1)C(=O)O returned Sfp PPTase inh 18%, JMJD2A Tudor 2%[11.4 µM], HP1b binding inh 50%, PLK1 PBD inh -10%, G9a block 19% and BAZ2B block -9%.
`Cc1oc(/N=C/c2cccc3ccccc23)c(C#N)c1C` gave Sfp PPTase inh 0%, JMJD2A Tudor 35µM*, HP1b binding inh -36%, PLK1 PBD inh 24µM*, G9a block -13%[59 µM] and BAZ2B block -5%.
Screening NNC(=S)NC1CCCCCCCCCCC1 returned Sfp PPTase inh 12%, JMJD2A Tudor inconclusive, HP1b binding inh 32%, PLK1 PBD inh -6% and BAZ2B block 32µM*.
CC(C)C[C@@H](CC(=O)N[C@@H](CCC(=O)O)CC(=O)O)NC(=O)[C@@H]1CNCC[C@H]1NC(=O)C[C@H](CCCN)NC(=O)C[C@H](Cc1c[nH]c2ccccc12)NC(=O)[C@@H]1CCCC[C@H]1N was read as Sfp PPTase inh -5%.
O=[N+]([O-])c1ccc(Cl)c(-c2ccc(/C=N/c3c(-c4ccco4)nc4ccccn34)o2)c1 was read as Sfp PPTase inh -19%, JMJD2A Tudor inconclusive, HP1b binding inh inconclusive, PLK1 PBD inh -7%, G9a block inconclusive and BAZ2B block inconclusive.
